Assay outcomes as filed in PubChem BioAssay.
Rows were chosen to be rich in hits. Some 0.89% of all compounds tested hit in one or more screens of this group.
CBFb-RUNX1 inh – CBF-beta/RUNX1 interaction disruption; Q01196+Q13951; AlphaScreen CBFb-His/RUNX1-biotin binding, biochemical; Potency, µM (doses to about 59.8 µM), for the others: top-dose activity, negative = inhibition, most hits filed as inhibitors; 230,000 tested, under 10 active; AID 1477; further: % of control where 0% means no effect
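AlphaScreen proximity signal reports loss of binding between His-tagged CBF-beta and biotin-labelled RUNX1, each at 30 nM. Proteins are pre-associated for 20 minutes, compounds added for 15 minutes, then beads for 90 minutes, all at ambient temperature.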
MBNL1 CUG block – MBNL1-poly(CUG) RNA binding inhibition; TR-FRET MBNL1-His/biotin-(CUG)12 binding, 665/545 ratio; Q9NR56; AID 2675; Potency, µM (top dose mostly 57.5 µM), for the others: at the highest dose activity change, negative = inhibition, usual class: inhibitors; hit rate 0.036% among 280,000; active means well fitted inhibition curve with a large enough effect in the signal ratio, with a control signal flat, not every such curve was filed as active; inconclusive means small, poorly fitted or top-dose-only effect, or effect the other way, or a change in a side signal; inactive means no such curve, though single readings can be large or run the other way; the % refers to the signal ratio; further: potency means the concentration at half of the fitted maximal effect; on the % scale 0 is the no-effect control and ±100 the full control effect
Target sequence (Q9NR56 whole entry, looked up): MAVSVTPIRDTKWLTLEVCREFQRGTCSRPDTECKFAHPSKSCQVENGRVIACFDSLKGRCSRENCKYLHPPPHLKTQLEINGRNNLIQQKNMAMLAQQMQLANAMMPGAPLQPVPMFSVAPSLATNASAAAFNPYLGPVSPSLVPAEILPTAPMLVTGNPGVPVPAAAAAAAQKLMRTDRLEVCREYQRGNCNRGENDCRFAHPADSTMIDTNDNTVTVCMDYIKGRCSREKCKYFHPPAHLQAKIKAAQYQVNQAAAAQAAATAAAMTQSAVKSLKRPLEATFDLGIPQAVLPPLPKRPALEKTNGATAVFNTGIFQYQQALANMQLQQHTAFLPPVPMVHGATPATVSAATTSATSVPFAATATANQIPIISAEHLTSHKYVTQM
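Compounds (final 92 nM to 58 uM) are added to His-tagged MBNL1 and biotin-(CUG)12, then terbium anti-His antibody and streptavidin-XL665 (5 nM final). After 60 min at room temperature, the 665/545 nm ratio is read.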
L3MBTL1 inh – inhibitors of human L3MBTL1 | Q9Y468 | AlphaScreen L3MBTL1–H3K9me1 peptide binding | Potency, µM (titrated, usually from 57.1 µM), for inactives: at the top dose activity, negative = inhibition, most hits filed as inhibitors | hit rate 0.66% among 230,000 | AID 485360; further: potency means the concentration at half of the fitted maximal effect; on the % scale 0 is the no-effect control and ±100 the full control effect; nearly all actives have a fitted effect of over 60% in size
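First, the protein-peptide complex forms for 30 min at room temperature (L3MBTL1 50 nM, biotinylated H3K9me1 peptide 75 nM). Next, compounds are pin-transferred and incubated 30 min. Finally, AlphaScreen beads are added and read after 30 min.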
CtBP-E1A inh – inhibitors of CtBP/E1A interaction. AlphaScreen GST-E1A/His-CtBP binding, 1536-well; hits give low values. activity change, % (concentration not given with the values). hit rate 0.49% among 340,000; in the data active means activity change below about -65%; inconclusive means mostly about -30% to -63%; further: on the % scale 0 is the no-effect control and ±100 the full control effect
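GST-E1A and His-tagged CtBP (125 nM each as 5X stock) were preincubated with pin-transferred compound for 2 h at 37 °C in the dark, then glutathione donor and nickel acceptor beads were added for 1 h before AlphaScreen reading.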
Eya2 phos inh – inhibitors of human Eya2 phosphatase activity. Potency, µM (top dose mostly 76.9 µM), inactives show at the top dose activity, negative = inhibition, actives largely listed as inhibitors. O00167. hit rate 0.006% among 330,000. AID 488837. recombinant Eya2, OMFP fluorescence dephosphorylation (OMFP is methylfluorescein phosphate); further: potency means the concentration at half of the fitted maximal effect; on the % scale 0 is the no-effect control and ±100 the full control effect
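Eya2 protein (added as 0.2 uM solution) was preincubated with compound for 10 min at ambient temperature in 50 mM HEPES pH 7.5, 50 mM NaCl, 5 uM MgCl2, 0.05% BSA, 1 mM DTT. OMFP (added at 50 uM) then reacted 10 min; fluorescence read at 485/525 nm.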
Six1-Eya2 blk – blocks human Six1 binding to Eya2 | Q15475+O00167 | activity change, % (no concentration beside the values) | hit rate 0.56% among 360,000 | AID 651725 | AlphaScreen GST-Six1/His-Eya2 binding, biochemical; hits give low values; in the data active means activity change below about -65%; inconclusive means mostly about -30% to -63%; further: on the % scale 0 is the no-effect control and ±100 the full control effect
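AlphaScreen luminescence read after one hour at 37 °C in darkness. Pin-transferred compounds met GST-Six1 and His-Eya2 protein (5X stock 250 nM/500 nM) plus glutathione donor and Ni-chelate acceptor beads (5X, 50 ug/mL).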
* hit, by the source's call; u = inconclusive; x = no result given; [ ] = dose if it differs, or a comment. Unless noted, the call rests on the fitted dose curve; in most records, active means well fitted curve in the direction sought with a large enough effect; inconclusive means small, poorly fitted or top-dose-only effect, or another doubt; inactive means no such curve, though single readings can be large; an effect the other way counts as inactive or inconclusive.

SMILES	CBFb-RUNX1 inh	MBNL1 CUG block	L3MBTL1 inh	CtBP-E1A inh	Eya2 phos inh	Six1-Eya2 blk
CCOc1ccc(CCNc2ccc3nnc(-c4ccccc4)n3n2)cc1OCC	2.7%[2.36 µM]	-1.7%	1.9%	u	-0.8%	-71.9*
O=C(N/N=C/C(Br)=C/c1ccccc1)c1cnccn1	-0.6%	x	-2.3%	u	-29.3%	-81.6*
Oc1ccc(N=Nc2c(O)ccc3ccccc23)cc1	x	u	17.8µM*	-74.7*	-18.1%	-69.8*
Cc1ccccc1NC(=O)CSc1n[nH]c(-c2ccccn2)n1	x	4.7%	x	-93.6*	2.4%	-91.7*
CN(C)c1cc2c(c(N(C)C)c1)C(=O)c1ccccc1C2=O	-7.2%	u	17.8µM*	-80.8*	1.6%	-80.9*
Cc1nn(-c2ccccn2)c2c1C(=O)C(Br)CC2 (stereo not drawn)	-1.7%	-14.4%	x	-5.4	2.2%	0.7
Nc1c(Cl)ncnc1N/N=C/c1ccc2ccccc2n1	x	u	u	-79.5*	0.9%	-80.4*
O=C(O)c1cccc(Cn2c(Cl)c(/C=N/NC(=O)c3ccccc3)sc2=O)c1	2.2%	u	-4.3%	-5.0	-1.1%	-17.8
O=c1c2cc(O)c(O)cc2oc2cc(O)c(C3OC(CO)C(O)C(O)C3O)c(O)c12 (stereo not drawn)	u	x	3.16µM*	22.9	10.7%	-23.4
CCn1c(C)nc2cc(C(=O)N/N=C/c3ccc(O)c(O)c3O)ccc21	-15.7%	u	2.24µM*	-92.6*	4.0%	-89.7*
CCNc1ccc(Br)cc(C(=O)/C=C/c2ccc(Cl)cc2Cl)c1=O	-3.4%	1.1%	17.8µM*	-8.7	5.7%	-1.0
COC(=O)C1(C(=O)OC)CC2=CC(CC2=O)Cc2ccccc2[C@@H]1C[N+](=O)[O-] (stereo partly drawn)	3.6%	x	x	x	x	x
O=S(c1cc(Cl)cc(Cl)c1O)c1cc(Cl)cc(Cl)c1O	x	x	x	-24.1	x	-91.8*
CC(C)C[C@@H](CN1CCC[C@H]1CN1C(=O)C(=O)NC[C@@H]1Cc1ccccc1)N1C[C@H](Cc2ccccc2)N(CC2CCCCCC2)C(=O)C1=O	x	x	x	4.1	x	-5.4
Cc1cc(C)cc(NC(=O)CN2C(=O)COc3ccc(S(=O)(=O)N4CCCC4)cc32)c1	x	1.0%	x	x	-3.4%	-5.1
O=C(O)c1ccc(CSc2nc3ccccc3c(=O)n2-c2ccccc2)cc1	x	2.0%	-1.7%	x	3.1%	1.1
CCOc1cccc(CNc2ccc(O)cc2)c1OCc1ccccc1Cl	-8.3%	u	39.8µM*	u	-25.4%	-24.1
COc1ccc(Nc2nnc(-c3ccc(C(N)=O)cc3)c3ccccc23)cc1	x	u	-11.5%	5.3	3.9%	-82.8*
O=C(N/N=C(\Cc1ncc[nH]1)c1ccccc1)c1ccncc1	x	9.3%	x	-89.8*	-26.6%	-82.3*
Clc1ccc2nc(C(Cl)(Cl)Cl)[nH]c2c1	x	x	x	12.6	x	14.0
Cc1cc(C(C)(C)C)cc(C)c1COC(=O)c1cccnc1	x	-1.6%	x	12.1	-7.5%	8.9
COc1cc2c(C#N)c(N3CCOCC3)nc(N)c2c(N)n1	-2.8%	-11.2%	-10.8%	-5.8	5.7%	-4.7
O=C(O)c1ccc2c(c1)C1C=CCC1C(c1ccncc1)N2 (stereo not drawn)	-15.4%	u	x	2.2	2.1%	-1.9
Cc1[nH]c(=O)[nH]c1C(=O)CCCCC(=O)O	x	0.0891µM*	0.355µM*	-3.1	0.9%	9.8
CCOc1ccc(/C=C(\C#N)C(=O)NCC2CCCO2)cc1OCC (stereo not drawn)	-0.3%	x	2.7%	-65.6*	1.3%	-5.0
Cc1cc(/C=N/NC(=O)c2cccc(N(C)C)c2)c(C)n1-c1cc(C(=O)O)cc(C(=O)O)c1	u	-8.5%	x	u	u	-67.5*
O=C(Cn1cnc([N+](=O)[O-])n1)N/N=C/c1cc(Cl)ccc1O	-25.3%	u	17.8µM*	-94.1*	-6.9%	-92.0*
CN(CCc1ccccc1)C(=O)c1cccc(NC(=O)Cc2cccc(NC(=O)C3CCCN(C(=O)c4ccccc4)C3)c2)c1 (stereo not drawn)	x	x	x	1.7	x	2.5
